Test results reported in PubChem BioAssay (Tox21).
Several values for one entry are separate records, joined by “and”; a condition that tells them apart may be missing. Equal values may be shown once. Records with an inconclusive call do not appear. Entries that show only a call come without a potency. The source holds several records for some structures; these can differ, active in one and inactive in another. Activity calls are given as the source filed them. Unless noted, calls follow the shape of the full dose curve.

Tests used:
[1] = qHTS assay to identify small molecule agonists of the vitamin D receptor (VDR) signaling pathway - cell viability counter screen (AID 743224; active = well fitted curve in the direction sought with a large enough effect in the repeat runs; an effect the other way counts as inactive or inconclusive; also: nearly all actives have a fitted effect of over 50% in size; also: potency is read from the fitted curve at half-maximal effect); details: VDR-bla HEK293T viability, CellTiter-Glo luminescence, 16 h; series mostly up to 62.6 µM
Method in brief: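 VDR-bla cell line, quantitative HTS format; 16 h compound incubation (37C, 5% CO2); ATP-based CellTiter-Glo luminescence measured in the reporter assay wells.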

[2] = qHTS assay to identify small molecule antagonists of the vitamin D receptor (VDR) signaling pathway - cell viability counter screen (AID 743225; active = well fitted curve in the direction sought with a large enough effect in the repeat runs; an effect the other way counts as inactive or inconclusive; also: nearly all actives have a fitted effect of over 50% in size); details: VDR-bla HEK293T viability, CellTiter-Glo luminescence, 16 h; series mostly up to 61 µM
Method in brief: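 Parallel cytotoxicity test: VDR-UAS-bla HEK 293T, 3 nM (final) 1-alpha,25-dihydroxyvitamin D3 with test compound, 16 h, 37C. Endpoint is CellTiter-Glo luminescence in the same wells.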

[3] = qHTS assay to identify small molecule agonists of the NFkB signaling pathway (AID 1159509; active = well fitted curve in the direction sought with a large enough effect in the signal ratio in the repeat runs, not every such curve was filed as active; the % refers to the signal ratio); details: NFkB-bla ME-180 cells, beta-lactamase FRET ratio, 5 h; series mostly up to 61 µM
Method in brief: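 After overnight attachment, reporter cells received test compounds, DMSO or positive controls and were incubated 5 hr at 37 C. FRET substrate was then added for 1.5 hr at room temperature before dual-emission fluorescence reading.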

[4] = qHTS assay to identify small molecule agonists of the NFkB signaling pathway - cell viability counter screen (AID 1159515); details: NFkB-bla ME-180 viability, CellTiter-Glo luminescence, 5 h; series mostly up to 61 µM; also: nearly all actives have a fitted effect of over 55% in size
Method in brief: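 Viability in NFkB-bla ME-180 cells was measured by CellTiter-Glo luminescence, 30 min room temperature, in wells already treated 5 hr with compounds and read for reporter FRET.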

[5] = qHTS assay to identify small molecule agonists of the endoplasmic reticulum stress response signaling pathway (AID 1159516; active = well fitted activation curve with a large enough effect in the signal ratio in the repeat runs, not every such curve was filed as active; the % refers to the signal ratio); details: ESRE-bla HeLa, ER stress beta-lactamase reporter, 5 h; series mostly up to 61 µM
Method in brief: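 ER stress element reporter (bla) in HeLa. 1,500 cells/well, overnight attachment; 5 hr compound; 2 hr RT substrate; dual-emission fluorescence.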

[6] = qHTS assay to identify small molecule agonists of the endoplasmic reticulum stress response signaling pathway - cell viability counter screen (AID 1159517); details: ESRE-bla HeLa viability, CellTiter-Glo luminescence, 5 h; series mostly up to 61 µM;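 also: HeLa cells carrying an ER stress response element beta-lactamase reporter; nearly all actives have a fitted effect of over 50% in size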
Method in brief: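 Luminescence readout: CellTiter-Glo, 30 min RT, same wells as the ESRE-bla reporter read. HeLa ESRE-bla, 1,500 cells/well, o/n 37 C; cpd 5 hr 37 C/5% CO2.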

[7] = qHTS assay to identify small molecule antagonists of the retinoid-related orphan receptor gamma (ROR-gamma) signaling pathway - cell viability counter screen (AID 1159520; active = well fitted curve in the direction sought with a large enough effect in the repeat runs; an effect the other way counts as inactive or inconclusive; also: nearly all actives have a fitted effect of over 50% in size); details: Tet-on RORgamma CHO cells viability, ATP luminescence, 16 h; series mostly up to 92.4 µM
Method in brief: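 Tet-on ROR gamma CHO cells (1,000/well) were plated 4 hr, given compounds in DMSO for 2 hr at 37 C, then induced with 1 uM final doxycycline for 16 hr. Viability was read as ATP by CellTiter-Glo luminescence after 30 min.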

[8] = target: Nuclear receptor ROR-gamma (Homo sapiens) (UniProt P51449); test: qHTS assay to identify small molecule antagonists of the retinoid-related orphan receptor gamma (ROR-gamma) signaling pathway (AID 1159521; active = well fitted curve in the direction sought with a large enough effect in the repeat runs; an effect the other way counts as inactive or inconclusive; also: nearly all actives have a fitted effect of over 50% in size; also: potency is read from the fitted curve at half-maximal effect); details: Tet-on RORgamma CHO cells, RORE-luciferase, 16 h; series mostly up to 92.4 µM
Method in brief: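 Decreased RORE-driven luciferase luminescence indicates antagonism. Tet-on RORγ CHO cells received compound, then 1 uM final doxycycline 2 h later; signal read after 16 h incubation.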

[9] = qHTS assay to identify small molecule agonists of the AP-1 signaling pathway - cell viability counter screen (AID 1159525); details: ME-180 AP-1-bla cells viability, ATP luminescence, 5 h; series mostly up to 76.8 µM; also: nearly all actives have a fitted effect of over 55% in size
Method in brief: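 ME-180 AP-1-bla, 2500 cells/well, Opti-MEM + 0.5% dialyzed FBS; overnight 37 °C; cpd 15-pt titration, 5 h 37 °C; CellTiter-Glo 30 min RT; luminescence read; normalised to TOAB and DMSO controls.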

[10] = qHTS assay to identify small molecule agonists of the AP-1 signaling pathway (AID 1159526); details: ME-180 (cervical carcinoma) AP-1-bla reporter, beta-lactamase FRET ratio, 5 h; series mostly up to 76.8 µM; also: potency is read from the fitted curve at half-maximal effect

SMILES	Potency [1]	outcome [2]	outcome [3]	outcome [4]	outcome [5]	Potency [6]	outcome [7]	Potency [8]	outcome [9]	Potency [10]
COc1cc(O)c(C(=O)c2ccccc2)cc1S(=O)(=O)O	inactive	inactive	inactive	inactive	inactive	inactive	inactive	inactive	inactive	inactive
Cc1cnc(NC(=O)C2=C(O)c3ccccc3S(=O)(=O)N2C)s1	–	–	–	inactive	inactive	inactive	inactive	inactive	inactive	inactive
CCN1CCCC1=O	inactive	inactive	–	inactive	inactive	inactive	inactive	inactive	inactive	inactive
Cc1c(N(C)C)c(=O)n(-c2ccccc2)n1C	inactive	inactive	inactive	inactive	inactive	inactive	inactive	inactive	inactive	inactive
COc1ccc(C(=O)c2ccccc2)c(O)c1	inactive	inactive	–	inactive	inactive	inactive	inactive	inactive	inactive	inactive
Nc1ccc(N=Nc2ccccc2)c(N)n1	inactive	inactive	inactive	inactive	–	inactive	inactive	inactive	inactive	inactive
CCCCCCCCCCCCCCCCCC(=O)OCC(O)CO (centres undefined)	inactive	inactive	–	inactive	inactive	inactive	inactive	inactive	inactive	inactive
CC1=NN(c2ccccc2)C(=O)C1	inactive	inactive	inactive	inactive	inactive	inactive	inactive	inactive	inactive	inactive
CC(C)(C)NCC(O)c1ccc(O)c(CO)c1 (centres undefined)	inactive	inactive	–	inactive	inactive	inactive	inactive	inactive	inactive	inactive
NC(=O)N1c2ccccc2C=Cc2ccccc21	inactive	inactive	inactive	inactive	inactive	inactive	inactive	inactive	inactive	inactive
CC1(C)O[C@@H]2[C@@H](CO[C@@]3(COS(N)(=O)=O)OC(C)(C)O[C@@H]23)O1	inactive	inactive	inactive	inactive	inactive	inactive	inactive	inactive	inactive	inactive
C#C[C@]1(O)CC[C@H]2[C@@H]3CCc4cc(O)ccc4[C@H]3CC[C@@]21C	inactive	inactive	–	inactive	inactive	inactive	inactive	30.4 µM (active) and inactive	inactive	inactive
C[C@]12CC[C@@H]3c4ccc(O)cc4C[C@@H](CCCCCCCCCS(=O)CCCC(F)(F)C(F)(F)F)[C@H]3[C@@H]1CC[C@@H]2O (some centres undefined)	inactive	inactive	inactive	inactive	inactive	inactive	inactive	–	inactive	inactive
NC(=O)OCC(COC(N)=O)c1ccccc1	inactive	inactive	inactive	inactive	inactive	inactive	inactive	inactive	inactive	inactive
Cc1cccc(C)c1O	inactive	inactive	–	inactive	inactive	inactive	inactive	inactive	inactive	inactive
CCc1cc(C(N)=S)ccn1	inactive	inactive	inactive	inactive	inactive	inactive	inactive	inactive	inactive	inactive
COC(=O)c1ccc(C=O)cc1	inactive	inactive	inactive	inactive	inactive	inactive	inactive	inactive	inactive	inactive
CCCCOC(=O)CCCCCCCCC(=O)OCCCC	inactive	inactive	–	inactive	inactive	inactive	inactive	inactive	inactive	inactive
C=C(C)OC(C)=O	inactive	inactive	–	inactive	inactive	inactive	inactive	inactive	inactive	inactive
CC(=O)c1ccc(S(=O)(=O)NC(=O)NC2CCCCC2)cc1	inactive	inactive	–	inactive	inactive	inactive	inactive	inactive	inactive	inactive
CCOC(=O)C(C)(C)Oc1ccc(Cl)cc1	inactive	inactive	–	inactive	inactive	inactive	inactive	inactive	inactive	inactive
CCCCCCCCCCCCCC(=O)OC(C)C	inactive	inactive	–	inactive	inactive	inactive	inactive	inactive	inactive	inactive
O=C1OC(c2ccc(O)cc2)(c2ccc(O)cc2)c2ccccc21	48.7 µM (active) and inactive	inactive	–	inactive	inactive	inactive	inactive	8.57 µM (active) and inactive	inactive	–
COc1ccc(O)cc1	inactive	inactive	–	inactive	inactive	inactive	inactive	–	inactive	inactive

SMILES	Potency [1]	outcome [2]	outcome [3]	outcome [4]	outcome [5]	Potency [6]	outcome [7]	Potency [8]	outcome [9]	Potency [10]
COc1ccccc1NC(=O)CC(C)=O	inactive	inactive	–	inactive	inactive	inactive	inactive	inactive	inactive	inactive
C[C@]12CC[C@@H]3c4ccc(O)cc4CC[C@H]3[C@@H]1CCC2=O	inactive	inactive	–	inactive	inactive	inactive	inactive	–	inactive	inactive
CC(=O)/C=C/C1=C(C)CCCC1(C)C	inactive	inactive	–	inactive	inactive	inactive	inactive	inactive	inactive	inactive
COC1=CC(=O)C[C@@H](C)[C@]12Oc1c(Cl)c(OC)cc(OC)c1C2=O	inactive	inactive	–	inactive	inactive	inactive	inactive	8.56 µM (active) and 19.3 µM (active) and inactive	inactive	inactive
O=c1c(-c2ccc(O)cc2)coc2cc(O)cc(O)c12	inactive	inactive	–	inactive	inactive	inactive	inactive	inactive	inactive	inactive
COc1cc2c(c(OC)c1OC)-c1ccc(OC)c(=O)cc1[C@@H](NC(C)=O)CC2	inactive	inactive	–	inactive	–	inactive	inactive	538 nM (active) and 686 nM (active) and 37.6 nM (active)	inactive	0.172 µM (active)
NC(N)=NC(N)=NCCc1ccccc1	inactive	inactive	–	inactive	inactive	inactive	inactive	30.6 µM (active)	inactive	inactive
C1CNCCN1	inactive	inactive	–	inactive	inactive	inactive	inactive	inactive	inactive	inactive
CC(C)=CCC/C(C)=C/CO	inactive	inactive	–	inactive	inactive	inactive	inactive	inactive	inactive	inactive
C/C=C/c1ccc(O)c(OC)c1	inactive	inactive	–	inactive	inactive	inactive	inactive	inactive	inactive	inactive
C[C@]12C=CC(=O)C=C1CC[C@@H]1[C@@H]2C(=O)C[C@@]2(C)[C@H]1CC[C@]2(O)C(=O)CO	inactive	inactive	–	inactive	inactive	inactive	inactive	inactive	inactive	inactive
COC(=O)C1CCC(C(=O)OC)CC1 (centres undefined)	inactive	inactive	–	inactive	inactive	inactive	inactive	inactive	inactive	inactive
CC(=O)OC/C=C(C)/C=C/C=C(C)/C=C/C1=C(C)CCCC1(C)C	inactive	inactive	–	inactive	inactive	inactive	inactive	inactive	inactive	inactive
C=CC(=O)NC(C)(C)CS(=O)(=O)O	inactive	inactive	–	inactive	inactive	inactive	inactive	inactive	inactive	inactive
Nc1cccc(N)c1	inactive	inactive	–	inactive	inactive	inactive	inactive	inactive	inactive	inactive
COCCOCCOC	inactive	inactive	–	inactive	inactive	inactive	inactive	inactive	inactive	inactive
N[C@@H](Cc1c[nH]c2ccc(O)cc12)C(=O)O	inactive	inactive	–	inactive	inactive	inactive	inactive	inactive	inactive	inactive
CCOCCO	inactive	inactive	–	inactive	inactive	inactive	inactive	inactive	inactive	inactive
O=[N+]([O-])c1ccc(O)cc1	inactive	inactive	–	inactive	inactive	inactive	inactive	–	inactive	inactive
CCCCOCCOCCSC#N	inactive	inactive	–	inactive	inactive	inactive	inactive	inactive	inactive	inactive
CC(C)CC(C)CC(O)CC(C)C (centres undefined)	inactive	inactive	–	inactive	inactive	inactive	inactive	inactive	inactive	inactive
C#C[C@]1(O)CC[C@H]2[C@@H]3CCC4=CC(=O)CC[C@@H]4[C@H]3CC[C@@]21CC	inactive	inactive	–	inactive	inactive	inactive	inactive	48.6 µM (active) and inactive	inactive	inactive
CO[C@H]1C=CO[C@@]2(C)Oc3c(C)c(O)c4c(O)c(c(/C=N/N5CCN(C)CC5)c(O)c4c3C2=O)NC(=O)/C(C)=C\C=C[C@H](C)[C@H](O)[C@@H](C)[C@@H](O)[C@@H](C)[C@H](OC(C)=O)[C@@H]1C	inactive	inactive	–	inactive	inactive	inactive	inactive	inactive	inactive	inactive
